TRPML1 agonist: qHTS for Agonists of the Human Mucolipin Transient Receptor Potential 1 (TRPML1). Mucolipin-1 (Homo sapiens), Q9GZU1. TRPML1-expressing cells, Ca2+ dye fluorescence, FDSS. activation, % (test concentration not listed). 0.12% of 410,000 active. AID 624414, 2012; in the data active = activation above about 50%; inconclusive = mostly about 30% to 49%; also: 0% is about no effect
Target sequence (Q9GZU1 whole entry, looked up): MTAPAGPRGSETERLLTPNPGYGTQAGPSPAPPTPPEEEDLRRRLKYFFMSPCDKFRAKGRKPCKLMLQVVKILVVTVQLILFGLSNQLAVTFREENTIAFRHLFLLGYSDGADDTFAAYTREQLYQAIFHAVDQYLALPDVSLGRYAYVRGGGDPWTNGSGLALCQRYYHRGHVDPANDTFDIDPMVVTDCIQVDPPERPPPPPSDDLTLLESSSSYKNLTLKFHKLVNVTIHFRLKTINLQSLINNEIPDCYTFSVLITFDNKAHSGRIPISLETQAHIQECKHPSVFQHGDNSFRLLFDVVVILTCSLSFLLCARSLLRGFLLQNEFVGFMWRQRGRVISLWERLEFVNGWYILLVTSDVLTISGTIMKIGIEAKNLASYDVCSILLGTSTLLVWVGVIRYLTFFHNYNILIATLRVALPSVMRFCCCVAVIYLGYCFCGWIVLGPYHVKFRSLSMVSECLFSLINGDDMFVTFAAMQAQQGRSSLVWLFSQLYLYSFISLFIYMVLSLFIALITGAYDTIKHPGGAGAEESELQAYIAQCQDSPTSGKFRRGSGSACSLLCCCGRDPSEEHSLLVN
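Cells: TRPML1-DL, 1X Tet inducer, ~16 h at 37 degrees C/5% CO2. Dye: ABD Ca8 no-wash + quencher, 45-90 min RT. Read: 10 s baseline, compound add, 110 s agonist phase; 54-4 EC80 (4uM final), 110 s antagonist phase.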
D3 ag: qHTS of D3 Dopamine Receptor Agonist: qHTS | AID 652048, 2013 | max activation, % | D(3) dopamine receptor (Homo sapiens), P35462 | D3R DiscoveRx beta-arrestin cells, luminescence, 90 min | 0.58% of 410,000 active; in the data active = max activation above about 30%; also: 0% is about no effect
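Cells at 1500/well, incubated overnight, then treated with pinned compounds (dopamine as control) for 90 min at 37 degrees C. DiscoveRx reagent added for 30 - 60 minutes at room temperature; luminescence read.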
D3 antag: qHTS of D3 Dopamine Receptor Antagonist: qHTS; D(3) dopamine receptor (Homo sapiens), P35462; D3R cells, DiscoveRx beta-arrestin luminescence, antagonist mode; hits give low values; 2.5% of 360,000 active; max response, negative = inhibition, %; AID 652054, 2013; in the data active = max response below about -50%; inconclusive = no clear call, values can overlap the other calls; also: % is scaled to controls: 0 for no effect and ±100 for the full control effect
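Cells expressing the human receptor were seeded at 1500 cells/well, incubated overnight at 37 degrees C in 5% CO2, then exposed to library compounds with dopamine controls for 90 minutes at 37 degrees C before luminescent detection.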
TRPML1 inh: qHTS for Inhibitors of the Human Mucolipin Transient Receptor Potential 1 (TRPML1); Mucolipin-1 (Homo sapiens), Q9GZU1; TRPML1-inducible cells, Ca2+ dye fluorescence, FDSS; hits give low values; inhibition of EC80 agonist-evoked calcium signal; activity change, negative = inhibition, % (no concentration beside the values); 0.02% of 390,000 active; in the data active = activity change below about -50%; inconclusive = between about -30% and that limit;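 also: stimulus is agonist 54-4 at its EC80 concentration; % is scaled to controls: 0 for no effect and ±100 for the full control effect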
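Calcium fluorescence in TRPML1-DL cells induced overnight with Tet: a 110 s read after compound pin addition, then a 110 s antagonist read after challenge with 54-4 at 4 uM final (EC80).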
* marks the source's active call; other numbers are inactive results; ? = inconclusive; / = no result given. The list is not random: actives were taken first. Their share in the collection is about 2.9%.

SMILES	TRPML1 agonist	D3 ag	D3 antag	TRPML1 inh
CCCn1c(=O)c2sccc2n2c(CCCC(=O)N3CCN(c4ccccc4OC)CC3)nnc12	1	3	/	-7
O=C1CC(=O)N(c2cccc(F)c2)N1	0	-12	-51*	-11
Cc1[nH]n(-c2ccccc2)c(=S)c1C=Nc1cccc([N+](=O)[O-])c1	-1	-5	-100*	-6
CC(C)(Oc1ccc(Cl)cc1)C(=O)NCC(c1ccco1)N1CCCCC1 (stereo not given)	1	-25	-13	-4
O=C(c1cccs1)N1CCc2c([nH]c3ccccc23)C1c1ccccn1 (stereo not given)	2	-12	?	12
COc1ccc(CCNC2CCc3ccccc3C2)cc1 (stereo not given)	-1	-9	?	-26
Cc1ccc(S(=O)(=O)N2CCCCC2)cc1NC(=O)Cn1ncc(Cl)c(Cl)c1=O	1	-20	-64*	-17
CCCCCCCCc1nc(=S)[nH][nH]1	1	-2	-67*	2
COC(=O)C1CCN(C(=O)COc2ccc(S(=O)(=O)N3CCOCC3)cc2Cl)CC1	0	63*	-2	13
C[C@H](CO)N1C[C@H](C)[C@@H](CN(C)C(=O)Nc2ccc3c(c2)OCO3)Oc2c(NC(=O)Nc3ccc(C(F)(F)F)cc3)cccc2C1=O	1	32*	94	7
O=C(Nc1ccncc1)c1cnn2c1NC(=C1CC1)C=C2C(F)F	-1	/	/	/
COc1ccc(N2CCN(CCCNC(=O)c3c(C)nn(-c4ccc(F)cc4)c3-n3cccc3)CC2)cc1	2	-1	/	11
CCOCN(C(=O)Cn1cnc2cc(C)c(C)cc21)c1c(C)cccc1CC	2	4	/	-13
CCC(C)(C)C1CCc2[nH]nc(C(=O)NCc3ccccn3)c2C1 (stereo not given)	-1	4	17	3
CCc1nc2ccc(C(=O)NC3CCN(Cc4ccccc4)CC3)cn2c1N(C)Cc1cccs1	1	-29	-77*	9
O=Cc1ccc(/C=C2\C=Cc3ccccc32)cc1	0	/	/	/
CCOc1ccc(N(CCCCO)C(=S)NC(=O)c2ccc(C)c(Br)c2)cc1	1	35*	-24	6
Cc1cc(C)cc(N2C(=O)CSC23C(=O)N(CC(=O)NCCc2ccccc2)c2ccccc23)c1 (stereo not given)	1	3	/	1
O=C(Nc1ccc(Oc2ccc(NC(=O)c3ccco3)c(NC(=O)c3ccco3)c2)cc1)c1ccco1	1	24	-93*	-2
CCOC(=O)c1c(C)[nH]c(CCC(=O)Nc2ccccc2C(=O)OC)c1C	4	6	/	8
CN(c1ccc(C(=O)N2CCN(Cc3ccc4c(c3)OCO4)CC2)cc1)S(C)(=O)=O	1	3	-22	-7
CCc1nc2c(OCc3cc(Cl)cc(Cl)c3)cccn2c1N(C)C(=O)c1ccc(OC)cc1	0	-11	-63*	/
Cc1ccc(F)cc1-c1cc(C(=O)NCc2cc(C(F)(F)F)cc(C(F)(F)F)c2)[nH]n1	1	-13	-70*	/
C[C@H]1CN([C@@H](C)CO)C(=O)c2c(c3ccccc3n2C)-c2ccccc2CO[C@H]1CN(C)Cc1cccc(F)c1	1	1	4	15
Cc1sc2ncnc(N3CCC(C(=O)NNC(=O)COc4ccccc4Cl)CC3)c2c1C	1	30*	48	0
SMILES	TRPML1 agonist	D3 ag	D3 antag	TRPML1 inh
CN(CC(=O)Nc1ccc(F)cc1)C(=O)CCc1nc2ccccc2c(=O)[nH]1	0	-16	-54*	-2
OCCNCCOCCOc1ccccc1-c1ccccc1	0	-4	-16	3
CC(=O)N(Cc1ccc(F)cc1)C1=C(NCCc2ccccc2)C(=O)c2ccccc2C1=O	-1	4	-54*	13
COc1ccc(-c2csc3nc(C)n(-n4cccc4)c(=O)c23)cc1	2	0	9	-12
CC(=O)/C(C(=N)N1CCN(Cc2ccccc2)CC1)=C(\C)O	-1	-19	-54*	-17
Cc1ccc2nc(-c3ccncc3)cc(-c3ccccc3)c2c1	0	57*	24	-2
O=C(CNC(=O)C1CCCCC1)OCC(=O)c1ccc([N+](=O)[O-])cc1	-1	/	/	/
CCOc1ccc(Nc2c(S(=O)(=O)c3ccc(C)cc3)cnc3ccc(F)cc23)cc1	63*	-2	/	-13
Cn1c(=O)c2[nH]c(N=NN3CCCCC3)nc2n(C)c1=O	-1	11	5	7
COc1ccc(/C=C2/CCc3ccccc3C2=O)cc1CN1CCOCC1	0	-1	12	-13
O=C(NNC(=S)Nc1ccccc1)NNC(=S)Nc1ccccc1	0	-4	-70*	11
Clc1ccc(C2CC(c3ccco3)n3ncnc3N2)cc1Cl (stereo not given)	2	2	-58*	-3
CN1CCCN(C(=O)c2cc3c(s2)CCCC3)CC1	0	-21	-56*	-6
CCOC(=O)N1CCN(c2nc(-c3ccco3)cc(C(F)(F)F)n2)CC1	0	3	2	4
CCN1C(=O)NC2=C(C(=O)c3ccccc32)C1c1ccccc1F (stereo not given)	0	-5	-62*	1
Oc1ccc(Cl)cc1C1C=C(c2ccc3c(c2)OCO3)NC(c2ccc(Br)cc2)N1 (stereo not given)	3	/	/	/
CCN(CC)CCNC(=O)c1ccc(Sc2ccc(C)cc2)c(NC(C)=O)c1	0	-16	-88*	-18
CC(=O)c1ccc(NC(=O)CCc2c(C)nn(-c3ccc4nncn4n3)c2C)cc1	1	9	/	9
CC(=O)Nc1cc(-c2ccc(CO)cc2)cn2c(-c3ccc(F)cc3)cnc12	-1	-5	-50*	/
O=C(CN1/C(=C(/O)c2ccccc2)C(=O)c2ccccc2S1(=O)=O)c1ccccc1	0	-2	-88*	1
Oc1cc2ccccc2cc1-c1n[nH]c(=S)o1	4	-2	-50*	-5
Oc1ccc2c(ccc3[nH]cnc32)c1	0	-4	-14	11
O=S1(=O)c2ccccc2N(Cc2cccc(F)c2)c2ccccc21	2	-9	/	-24
CC[C@@H]1[C@H]2CCCC(=O)N3CC[C@@H](C[C@@H]1OC(=O)Nc1ccc4c(c1)OCO4)[C@@H]23	0	/	/	/
CC1CCCN(CCCCOc2cccc(Br)c2)C1 (stereo not given)	0	-9	-83*	-3
CC(=O)Nc1ccc(NC(=O)CSc2cn(CC(=O)N(C(C)C)C(C)C)c3ccccc23)cc1	2	0	/	-2
COc1cc2[nH]c(=S)n(C3CC3)c(=O)c2cc1OC	1	-12	-58*	-8
COC(=O)C1=C[C@@H](C(=O)OC)C2C3=C(C(=O)[C@@]2(C)NC(=O)c2ccccc2)[C@H](C)[C@@H]2C(=O)N(C)C(=O)[C@@H]2[C@@H]3C1 (stereo not given in full)	0	/	/	8
O=C(NCc1ccccc1)OCCN1CCN(Cc2ccccc2)CCC1=O	0	-10	-68*	1
